Source: PubChem BioAssay AID1347075 (National Center for Advancing Translational Sciences (NCATS), 2019)
Screen size: about 400,000 compounds; about 5,500 (1.4%) were called active. Roughly 9% stayed inconclusive and do not appear here. The sample holds actives, similar compounds and a random draw of the others, so the mix is not that of the screen. Calls come from the whole dose curve; as a rule, active = well fitted cell-killing curve with a large enough effect; inconclusive = small, poorly fitted or top-dose-only effect, or effect the other way; inactive = flat fitted curve, though single readings scatter.

Test: qHTS assay for MDR1-selective chemotherapeutics: Primary screen using the parental adenocarcinoma cell KB-3-1; note: nearly all actives have a fitted effect of over 60% in size
Conditions: KB-3-1 viability, CellTiter-Glo ATP luminescence, 72 h; series mostly up to 46.1 µM; activity change, negative = cytotoxic: at the top concentration
Excerpt: A prime difficulty in effectively treating cancer is the development of cellular resistance to multiple structurally unrelated anticancer drugs, a phenomenon known as multidrug resistance (MDR). […] Numerous strategies to overcome P-gp-mediated MDR have been explored, including the design of drugs that evade recognition and efflux, and development of inhibitors to block efflux and restore drug accumulation. […] An alternative approach is to exploit resistance by identifying drugs that target MDR cells over the non-resistant parental cells from which they were selected. […] The development of MDR1-selective agents represents a new strategy for resolving multidrug resistance, as it remains a long-standing clinical challenge for cancer chemotherapy.
Our goal is to identify compounds that selectively kill P-gp-expressing MDR cells. We will identify MDR1-selective compounds by comparing toxicity of compounds in the screening library against parental, drug-naive (KB-3-1) adenocarcinoma cells as well as their drug-selected MDR sub-line (KB-V1). The differential toxicity of compounds against these two cell lines will be used to identify MDR1-selective compounds, whose cytotoxicity is potentiated, rather than diminished, by P-gp expression. This assay will be utilized to conduct a quantitative high-throughput screen (qHTS) in collaboration with the NIH Chemical Genomics Center to identify selective agents, and probe hits arising from the screen will be validated using secondary assays and characterized through a well-established follow-up research program. This screen was run against the entire NCGC library collection of about 400,000 compounds.
NIH Molecular Libraries Probe Production Network [MLPCN]
NIH Chemical Genomics Center [NCGC]
PI: Michael Gottesman PhD, National Cancer Institute, NIH
Briefly, 5 microL of media containing either KB-3-1 cells (columns 1-2, 4-48) are dispensed into Greiner white, treated solid-bottom 1536-well assay plates (media-only control is added to column 3). Compounds are then transferred via Kalypsys pin tool equipped with 1536-pin array (10 nL slotted pins, V&P Scientific, San Diego, CA). Following addition of compound, the plates are incubated at 37 degrees C for 72 hours. CellTiter-Glo (2.5 µL/well) is then added, and the plates are read in a ViewLux reader (Perkin-Elmer, clear luminescence filter, 1 second exposure, 1x binning) following a 10 minute incubation. All cells are dispensed in DMEM phenol-red free media containing 10% FBS.
Library plates were screened starting from the lowest and proceeding to the highest concentration. Vehicle-only plates, with DMSO being pin-transferred to columns 5-48, will be inserted uniformly at the beginning and the end of each library in order to monitor and record any shifts in the background, which can be affected by reagent dispensers or loss in enzyme activity over time. Screening data will be corrected, normalized, and concentration-effect relationships will be derived by using publicly-available NCGC, NCATS curve fitting algorithms (http://ncgc.nih.gov/pub/openhts).
% is set by controls: 0 for no effect and ±100 for the full control effect; potency is the fitted concentration of half-maximal effect.

| Structure (SMILES) | activity change, negative = cytotoxic | Potency |
| --- | --- | --- |
| COc1ccc(C)cc1NC(=O)CCS(=O)(=O)c1cccc2nonc12 | 6.36% (inactive) |  |
| C/C(=N\NC(=O)c1ccoc1C)c1ccccc1O |  | 14.6 µM (active) |
| O=C(COc1ccccc1C(=O)Nc1ccccc1)Nc1cccc(F)c1 | 1.45% (inactive) |  |
| COc1cc(-c2c(-c3ccc4c(c3)OCO4)noc2C)ccc1F |  | 3.26 µM (active) |
| COc1cccc2cc(-c3nc(Cl)c4c5c(sc4n3)CC(C)CC5)c(=O)oc12 (configuration not stated) | 0.732% (inactive) |  |
| COc1cccc(N2CCN(S(=O)(=O)c3ccc4c(c3)CCCN4C(C)=O)CC2)c1 | -3.09% (inactive) |  |
| C=CCn1nc(C(=O)OCC)cc1-c1sc(NC(=O)c2ccccc2)nc1C | 8.61% (inactive) |  |
| COc1ccc(S(=O)(=O)Nc2cc(C)on2)cc1NC(C)=O | 0.0056% (inactive) |  |
| COc1ccc(-c2nc3c4ccccc4n(CC(=O)Nc4ccc(C(C)=O)cc4)c(=O)n3n2)cc1 | 11.5% (inactive) |  |
| CC1CCCCN1CC(=O)N1CCCc2c1c(=O)oc1ccc(OCc3ccccc3)cc21 (configuration not stated) | -3.44% (inactive) |  |
| Cc1cccc(Nc2nc(C)nc(N)c2S(=O)(=O)c2ccccc2)c1 | 3.43% (inactive) |  |
| CCc1cccc(-n2nnc(-c3nsc(NC(=O)c4ccc(C)cc4)n3)c2C)c1 | 0.369% (inactive) |  |
| Cc1oc2ccc(O)c(CN3CCOCC3)c2c1C(=O)Nc1cccc(Cl)c1C | 6.77% (inactive) |  |
| CC(C)(O)C#Cc1ccc(CN2CCC(CO)(CCc3ccccc3)CC2)cc1 | -3.77% (inactive) |  |
| Cc1cccc(-c2ncc(CN3CCC(CO)(CCCc4ccccc4)CC3)cn2)c1 | -25.5% (inactive) |  |
| CNc1cncc(-c2ccc(NS(C)(=O)=O)cc2)n1 |  | 2.91 µM (active) |
| CCc1nn(CC(=O)N2CCN(c3ccc(Cl)cc3)CC2)c(=O)c2cc3occc3n12 | -3.22% (inactive) |  |
| COc1cccc(CNC(=O)c2ccc3c(Cl)c4c(nc3c2)CCCC4)c1 | 8.21% (inactive) |  |
| COc1ccc(NC(=O)c2cnc(Nc3ccc(C)c(Cl)c3)c3ccccc23)cc1OC | 13.9% (inactive) |  |
| Cc1ccc(NC2=C(c3ccc(C(F)(F)F)cc3)C(=O)c3ccccc32)cc1F | -2.28% (inactive) |  |
| O=C(Nc1ccc(OC(F)(F)F)cc1)c1cc2c(=O)n3ccccc3nc2s1 | 7% (inactive) |  |
| Cn1nc(-c2ccccc2)c(CSc2cccc(Cl)c2)c1Cl |  | 23.1 µM (active) |
| O=C(Nc1cc(-c2nc3ccccc3o2)ccc1Cl)c1cc([N+](=O)[O-])ccc1N1CCOCC1 | -0.615% (inactive) |  |
| CN(C)C(=O)c1coc2nc3ccccc3nc12 | -3.25% (inactive) |  |
| COc1cccc2c1C(=O)c1c(O)c3c(c(O)c1C2=O)CC(O)(C(C)=NNC(=O)c1ccc(Cl)c(Cl)c1)CC3OC1CC(N)C(O)C(C)O1 (configuration not stated) |  | 2.06 µM (active) |
| O=C(NNS(=O)(=O)c1ccc(F)cc1)c1ccc([N+](=O)[O-])cc1Cl | -17% (inactive) |  |
| COc1ccc(C(C)=O)cc1CSc1nc2nc(C)cc(C)n2n1 | -8.05% (inactive) |  |
